Hit rate of the full screen: of about 5,500 compounds, about 2,000 (36%) were called active. Not shown: some 18% with an inconclusive outcome. Rule as the data show it: active = normalized growth mostly below about 0.91 (no sharp cut-off); inconclusive = no clear call, values can overlap the other calls; inactive = mostly above about 0.92. The list shows a part of the results.
Assay: chemical genetic growth profiling, strain panel (AID 1159580);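 also: tested at 20 µM; growth read once vehicle control cultures reached saturation at 30 °C; 1 = growth at the plate median or of vehicle wells; lower values mean less growth of the strain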
Details: S. cerevisiae deletion strains, growth OD

Measured: normalized growth

O=C(CCCN1CCC(O)(c2ccc(Br)cc2)CC1)c1ccc(F)cc1
inactive: locus YHR030C, strain SLT2, stronger effect = lower value 0.959 | locus YHR079C, strain IRE1, stronger effect = lower value 0.976 | locus YJL095W, strain BCK1, stronger effect = lower value 0.962 | locus YJR066W, strain TOR1, stronger effect = lower value 0.937 | locus YLR113W, strain HOG1, stronger effect = lower value 1.02 | locus YNL183C, strain NPR1, stronger effect = lower value 0.902 | locus YOR231W, strain MKK1, stronger effect = lower value 0.981 | locus YPL256C, strain CLN2, stronger effect = lower value 1.02
